Measured values taken from PubChem BioAssay (EPA / NIEHS).
Calls of active or inactive are those of the source. The calls were made as follows: active = hit-call score of the fitted dose curve at least 0.9, where 1 is the maximum; inactive = score below 0.9.

experiment: ATG_M_32_CIS: Attagene CIS-FACTORIAL HepG2 Assay for M32 Transcription Factor (Internal Marker) (AID 2282949); conditions: HepG2 Attagene cis-factorial M32 reporter, mRNA; actives raise or lower the signal;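 also: background control marker of the multiplexed CIS panel rather than a real target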
Method: ATG_CIS is a cell-based, multiplexed-readout assay that uses HepG2, a human liver cell line, with measurements taken at 24 hours after chemical dosing in a 24-well plate.ATG_M_32_CIS is one of 52 assay component(s) measured or calculated from the ATG_CIS assay. It is designed to make measurements of mRNA induction, a form of inducible reporter, as detected with fluorescence intensity signals by Reverse transcription polymerase chain reaction (RT-PCR) and Capillary electrophoresis technology.Data from the assay component ATG_M_32_CIS was analyzed into 1 assay endpoint. This assay endpoint, ATG_M_32_CIS, was analyzed with bidirectional fitting relative to DMSO as the negative control and baseline of activity. Using a type of inducible reporter, measures of mRNA for gain or loss-of-signal activity can be used to understand the background control at the transcription factor-level as they relate to the gene . Furthermore, this assay endpoint can be referred to as a secondary readout, because this assay has produced multiple assay endpoints where this one serves a background control function. To generalize the intended target to other relatable targets, this assay endpoint is annotated to the background measurement intended target family, where the subfamily is internal marker.
Human liver HepG2 cells are transiently transfected with multiple reporter transcription units (MRTUs) in 6-well plates using FuGene 6 reagent (Roche; 3 ml FuGene/1 mg DNA). The MRTU constructs are regulated by a cis-regulating element (promoter). […] A major difference between the CIS and TRANS system is that in CIS activities of endogenous TFs are measured, whereas the TRANS assay evaluates changes in activities of exogenous, chimeric NR-Gal4 proteins. […] At the end of 24 hour incubation, total RNA was isolated using TriZol reagent (Invitrogen). The isolated RNA is then reverse-transcribed using oligo(dT) primer and Mo-MLV reverse transcriptase (Invitrogen) with DNAse I (Ambion) treatment for 30 min. The one-tenth of the produced cDNA was amplified by PCR using Taq DNA polymerase (Invitrogen) and two reporter sequence-specific primers. The PCR products were fluorescently labeled by primer extension with 6-arboxyfluorescein (6-FAM) 5'-labeled reporter sequence-specific primer (2 min at 95 C, 20 s at 68 C and 10 min at 72 C) and these products were digested with 5U of HpaI (New England Biolabs) for 2h at 37 C. The fragments were purified using Qiaquick PCR columns (Qiagen), analyzed on an ABI 3130xL genetic analyzer (Applied Biosystems) with peak positions identified by using a set of X-rhodamine (ROX)-labeled MapMarker1000 molecular weight standards (BioVentures). The raw capillary electrophoresis data was processed using Attagraph software (Attagene).

SMILES	outcome	AC50
CN(C)CCCN1c2ccccc2CCc2ccc(Cl)cc21	inactive	–
CCC(C)=NO	inactive	–
COC(OC)C(C)c1ccccc1 (stereo not given)	inactive	–
O=[N+]([O-])c1ccccc1C(F)(F)F	inactive	–
C=C(C)C(=O)OCC1CCCO1 (stereo not given)	inactive	–
O=C(Oc1ccccc1)c1ccccc1	inactive	–
CCCCCCCCCCCCCCCCCC[N+](C)(C)C	–	39.2 µM (active)
NCc1ccccc1	inactive	–
CC[N+](CC)(CC(=O)Nc1c(C)cccc1C)Cc1ccccc1 (tested in a mixture with another compound)	inactive	–
CC1=C(CC(=O)O)c2cc(F)ccc2/C1=C\c1ccc(S(C)=O)cc1 (stereo not given)	inactive	–
C=CN1CCCCCC1=O	inactive	–
CCOc1ccc2c(c1)C(C)CC(C)(C)N2 (stereo not given)	inactive	–
C[Si](C)(C)O[Si](C)(C)O[Si](C)(C)C	inactive	–
CCC(=O)OCc1ccc(OC)cc1	inactive	–
COc1ccc2ccccc2c1	inactive	–
COC(=O)/C=C\C(=O)OC	inactive	–
CC(=O)OC(C)(C)Cc1ccccc1	inactive	–
c1ccc(CNc2ncnc3nc[nH]c23)cc1	inactive	–
CCCN[C@H]1CCc2nc(N)sc2C1	inactive	–
Cc1ccccc1S(N)(=O)=O	inactive	–

SMILES	outcome	AC50
CC1(C)S[C@@H]2[C@H](NC(=O)[C@H](N)c3ccccc3)C(=O)N2[C@H]1C(=O)O	inactive	–
Nc1nnc(-c2ccc([N+](=O)[O-])o2)o1	inactive	–
C=CCOC(=O)C(=C)C	inactive	–
C=C1CC[C@H]2C[C@@H]1C2(C)C	inactive	–
CCCCCCC(O)CCCCCCCCCCC(=O)OC (stereo not given)	inactive	–
CC(C)CC(=O)CC(C)C	inactive	–
CC(C)n1c(/C=C/[C@@H](O)C[C@@H](O)CC(=O)O)c(-c2ccc(F)cc2)c2ccccc21	inactive	–
c1ccc2c(c1)Oc1ccccc1S2	inactive	–
O=C1NC(=O)[C@@H]2CC=CC[C@H]12	inactive	–
CO[Si](CCCNCCN)(OC)OC	inactive	–
Sc1nc2ccccc2s1	inactive	–
OCCc1ccccn1	inactive	–
Cc1ccccc1S(=O)(=O)O	inactive	–
CC1=C(CC=O)C(C)(C)CCC1	inactive	–
Clc1ccc(Sc2cc(Cl)c(Cl)cc2Cl)cc1	inactive	–
C=CCOCC(CC)(CO)COCC=C	inactive	–
CC1=NN(c2cc(Cl)c(S(=O)(=O)O)cc2Cl)C(=O)C1N=Nc1ccc(S(=O)(=O)O)cc1 (stereo not given)	inactive	–
CC(C)CC(=O)O	inactive	–
CC1=CCCC(C)(C)C12CCC(C)O2 (stereo not given)	inactive	–
CN1CCCC1	inactive	–
